The values that follow come from PubChem BioAssay.

In assay [1] the test system is Wnt5a (protein binding on small-molecule microarray). The experiment in a line: small molecules binding Wnt5a protein – biophysical, small-molecule microarray, 635/667 nm fluorescence, primary screen (AID 1142).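 Note: fluorescence read at 667 nm with signal to noise per printed feature.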 The note with it: 635 nm fluorescence, higher = more signal.
Assay [2] is described as follows: ATP-based viability of Huh7 replicon cells – cell-based, CellTiter-Glo luminescence, basal, 48 h, cytotoxicity control for HCV replication inhibitor project, primary screen (AID 1143).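 Note: Huh7 hepatoma cells carrying a hepatitis C replication reporter with no stimulus; test concentration not given here.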 The note with it: higher = more signal, called active from +8 up or from −8 down. For orientation: Replicon systems follow genome replication, usually without infectious particles.
Assay [3] is described as follows: Pseudomonas biofilm growth suppression – PAO1 strain, BacTiter-Glo luminescence, LB-PBS, primary screen (AID 1144). The note with it: P. aeruginosa PAO1 biofilm, 12 h, higher = more signal.
The nature of assay [4]: basal CRE-LacZ reporter activity in PC12 – cell-based, unstimulated, primary screen (AID 1145). Particulars: no forskolin, luminescence, 4.5 h, higher = more signal, called active from +8 up or from −8 down.
A short description of assay [5]: forskolin-driven CRE-LacZ activity in PC12 – cell-based, CRE-LacZ reporter, forskolin-stimulated, primary screen (AID 1146).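 Note: PC12 cells with 6xCRE LacZ reporter stimulated by forskolin 10 µM; beta-galactosidase reporter signal reflecting CREB driven transcription.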 Particulars: luminescence, 4.5 h, higher = more signal, called active from +8 up or from −8 down.
Assay [6] deals with Streptavidin (Streptomyces avidinii) (UniProt P22629). The experiment in a line: compounds binding control protein streptavidin – biophysical, small-molecule microarray, 635/667 nm fluorescence, artefact control for SMM compound annotation, primary screen (AID 1147).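 Note: signal reflects streptavidin binding to arrayed compounds as a control protein.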 Particulars: higher = more signal.
Chain of Streptavidin (Streptomyces avidinii) (P22629 whole entry, looked up): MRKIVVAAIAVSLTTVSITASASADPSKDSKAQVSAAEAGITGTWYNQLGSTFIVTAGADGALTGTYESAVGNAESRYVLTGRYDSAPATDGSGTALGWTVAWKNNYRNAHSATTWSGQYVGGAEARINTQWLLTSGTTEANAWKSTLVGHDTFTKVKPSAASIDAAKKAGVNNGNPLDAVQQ
Assay [7] is described as follows: probe aInhba binding on compound microarray – biochemical, small-molecule microarray, 635/667 nm fluorescence, primary screen (AID 1148).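 Note: score merges 667nm spot fluorescence with signal-to-noise for antibody binding to printed compounds.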 The note with it: higher = more signal.
Assay [8] has as its target Torsin-1A (Homo sapiens) (UniProt O14656). The assay can be described thus: TOR1A wild-type binding on microarray – cell lysate, small-molecule microarray, lysate, 635/667 nm, primary screen (AID 1149). The note with it: COS7 hTOR1A-WT lysate, 635 nm fluorescence, higher = more signal.
For assay [9] the target is unchanged. The experiment in a line: torsin A mutant lysate binding on microarrays – cell lysate, small-molecule microarray, COS7 lysate, 635/667 nm fluorescence, primary screen (AID 1150).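 Note: score pools 667 nm emission and signal to noise measuring lysate protein binding.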 The note with it: COS7 hTOR1A mutant lysate, 635 nm fluorescence, higher = more signal.
Assay [10] has as its system Sonic hedgehog protein (Shh). The experiment in a line: Sonic hedgehog microarray binding compounds – biochemical, small-molecule microarray, 635/667 nm fluorescence, primary screen (AID 1151).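 Note: Shh protein binding to compounds spotted on small-molecule microarray slides; score combines spot fluorescence intensity with signal-to-noise across triplicate slides.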 Particulars: 635 nm fluorescence, higher = more signal.
Assay [11] is described as follows: optical density shifts of acrAB sulA E. coli – strain DRC41, OD650, 48 h, E. coli filamentation inducer project, primary screen (AID 1152).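 Note: E. coli MC1000 strain DRC41 lacking acrAB efflux pump and sulA.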 Particulars: higher = more signal, called active from +8 up or from −8 down.
The nature of assay [12]: probe aLefty1 binding on compound microarray – biochemical, small-molecule microarray, 635/667 nm fluorescence, primary screen (AID 1153).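 Note: score merges spot fluorescence with signal-to-noise ratio from the scanned slide images.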 Particulars: higher = more signal.
The nature of assay [13]: plasmodial surface anion channel blockers, osmotic lysis – cell-based, P. falciparum Indochina, OD700, 1 h, primary screen (AID 1154). Particulars: P. falciparum Indochina infected RBC osmotic lysis, higher = more signal, called active from +8 up or from −8 down.
Assay [14] can be described thus: plasmodial surface anion channel blockers, osmotic lysis – cell-based, P. falciparum Indochina, OD700, 2 h, primary screen (AID 1155).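 Note: lysis reports solute entry through the parasite surface anion channel PSAC.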 The note with it: P. falciparum Indochina infected erythrocytes, higher = more signal, called active from +8 up or from −8 down.
Assay [15] is described as follows: changes in parasitized red cell lysis, either direction – P. falciparum Indochina, OD700, 3 h, PSAC antagonist project, primary screen (AID 1156). Particulars: P. falciparum-infected erythrocytes, osmotic lysis, higher = more signal, called active from +8 up or from −8 down.
A short description of assay [16]: plasmodial surface anion channel blockers, osmotic lysis – cell-based, P. falciparum Indochina, OD700, 18 h, primary screen (AID 1157). Particulars: P. falciparum Indochina infected erythrocytes, osmotic lysis OD700, 18 h; higher = more signal, called active from +8 up or from −8 down.
The nature of assay [17]: S6 kinase pathway phospho-S6 level changes – cell-based, A549, cytoblot, luminescence, serum-stimulated, primary screen (AID 1158).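 Note: serum-stimulated A549 lung adenocarcinoma cells; signal is phosphorylated S6 detected by cytoblot immunostaining with HRP secondary.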 Particulars: 5 h, higher = more signal.
Assay [18] concerns the target NADPH oxidase 2 (Homo sapiens) (UniProt P04839). The assay can be described thus: compounds shifting NOX2 Amplex Red fluorescence – cell-based, HEK293-NOX2, PMA-stimulated, NOX inhibitor project, primary screen (AID 1159). Note: test concentration not given here. Particulars: 45 min, higher = more signal, called active from +8 up or from −8 down.
Assay [19] has as its target NADPH oxidase 4 (Homo sapiens) (UniProt Q9NPH5). The experiment in a line: compounds shifting NOX4 Amplex Red fluorescence – cell-based, HEK293-NOX4, tetracycline-induced, NOX inhibitor project, primary screen (AID 1160). The note with it: HEK293-NOX4, Amplex Red H2O2 fluorescence, 45 min; higher = more signal, called active from +8 up or from −8 down.
Assay [20] concerns the target NADPH oxidase 5 (Homo sapiens) (UniProt Q96PH1). The assay can be described thus: compounds shifting NOX5 Amplex Red fluorescence – cell-based, HEK293-NOX5, NOX inhibitor project, primary screen (AID 1161). Particulars: HEK293-NOX5, ionomycin, 45 min, higher = more signal.

The source made the active and inactive calls. Unless noted, the rule behind the calls is not given here.

Chain of NADPH oxidase 5 (Homo sapiens) (Q96PH1 whole entry, looked up): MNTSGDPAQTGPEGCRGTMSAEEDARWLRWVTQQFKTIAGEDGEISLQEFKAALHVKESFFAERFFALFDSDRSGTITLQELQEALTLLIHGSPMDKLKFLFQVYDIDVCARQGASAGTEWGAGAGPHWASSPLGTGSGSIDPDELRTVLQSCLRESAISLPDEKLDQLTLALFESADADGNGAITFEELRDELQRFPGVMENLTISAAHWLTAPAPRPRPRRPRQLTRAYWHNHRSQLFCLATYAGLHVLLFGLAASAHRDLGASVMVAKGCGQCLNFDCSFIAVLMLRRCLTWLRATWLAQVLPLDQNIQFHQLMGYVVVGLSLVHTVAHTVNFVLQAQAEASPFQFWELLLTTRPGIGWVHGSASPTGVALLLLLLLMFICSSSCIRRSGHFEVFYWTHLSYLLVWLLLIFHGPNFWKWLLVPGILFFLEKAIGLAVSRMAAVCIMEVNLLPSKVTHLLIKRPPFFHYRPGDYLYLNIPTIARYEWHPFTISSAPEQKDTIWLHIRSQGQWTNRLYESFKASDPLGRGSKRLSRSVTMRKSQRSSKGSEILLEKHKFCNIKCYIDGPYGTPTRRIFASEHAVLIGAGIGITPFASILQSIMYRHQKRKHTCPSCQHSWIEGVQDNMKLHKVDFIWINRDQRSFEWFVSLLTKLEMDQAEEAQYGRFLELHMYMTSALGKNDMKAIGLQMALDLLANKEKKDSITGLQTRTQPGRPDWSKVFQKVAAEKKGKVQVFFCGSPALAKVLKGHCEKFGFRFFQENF
Chain of NADPH oxidase 4 (Homo sapiens) (Q9NPH5 whole entry, looked up): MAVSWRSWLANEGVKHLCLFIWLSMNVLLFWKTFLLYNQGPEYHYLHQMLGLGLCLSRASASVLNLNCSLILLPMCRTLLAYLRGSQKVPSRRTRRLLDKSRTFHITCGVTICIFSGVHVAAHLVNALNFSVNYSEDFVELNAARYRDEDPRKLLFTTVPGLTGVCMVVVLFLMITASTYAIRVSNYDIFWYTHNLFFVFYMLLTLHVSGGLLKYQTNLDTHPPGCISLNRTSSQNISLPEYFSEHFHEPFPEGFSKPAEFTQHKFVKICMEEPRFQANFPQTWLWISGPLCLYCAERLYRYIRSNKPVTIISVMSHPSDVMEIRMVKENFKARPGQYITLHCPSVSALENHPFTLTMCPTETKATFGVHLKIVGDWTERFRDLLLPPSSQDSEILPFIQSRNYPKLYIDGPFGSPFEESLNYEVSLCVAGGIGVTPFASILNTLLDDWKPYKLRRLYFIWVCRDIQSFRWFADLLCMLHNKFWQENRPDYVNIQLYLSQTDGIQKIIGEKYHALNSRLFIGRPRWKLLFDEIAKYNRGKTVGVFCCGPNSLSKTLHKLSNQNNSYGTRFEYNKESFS
Chain of Torsin-1A (Homo sapiens) (O14656 whole entry, looked up): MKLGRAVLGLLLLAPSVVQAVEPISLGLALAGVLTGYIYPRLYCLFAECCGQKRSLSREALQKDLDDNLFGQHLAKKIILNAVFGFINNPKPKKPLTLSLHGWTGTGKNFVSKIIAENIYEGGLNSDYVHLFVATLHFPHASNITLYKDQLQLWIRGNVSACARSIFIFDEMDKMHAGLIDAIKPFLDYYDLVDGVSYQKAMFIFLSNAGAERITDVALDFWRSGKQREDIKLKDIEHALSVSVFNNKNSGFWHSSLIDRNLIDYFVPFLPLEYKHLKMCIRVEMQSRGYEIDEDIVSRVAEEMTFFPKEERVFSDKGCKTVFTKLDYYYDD
Chain of NADPH oxidase 2 (Homo sapiens) (P04839 whole entry, looked up): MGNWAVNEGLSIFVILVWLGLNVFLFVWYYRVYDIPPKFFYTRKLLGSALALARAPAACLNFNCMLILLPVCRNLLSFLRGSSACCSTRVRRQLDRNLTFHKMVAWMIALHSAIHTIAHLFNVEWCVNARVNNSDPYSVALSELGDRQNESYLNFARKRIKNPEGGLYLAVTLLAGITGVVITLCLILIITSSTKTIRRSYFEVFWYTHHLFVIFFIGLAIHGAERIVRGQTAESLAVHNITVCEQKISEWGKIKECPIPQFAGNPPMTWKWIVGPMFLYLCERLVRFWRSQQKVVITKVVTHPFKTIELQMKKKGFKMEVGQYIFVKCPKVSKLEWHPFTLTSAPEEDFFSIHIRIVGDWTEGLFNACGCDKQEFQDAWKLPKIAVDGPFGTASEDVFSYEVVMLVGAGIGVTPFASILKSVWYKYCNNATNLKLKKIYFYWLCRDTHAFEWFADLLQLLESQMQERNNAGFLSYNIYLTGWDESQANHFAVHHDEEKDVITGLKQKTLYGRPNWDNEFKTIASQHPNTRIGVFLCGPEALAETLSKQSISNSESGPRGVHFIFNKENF

Take `C=CC[C@@]1(C(=O)N(C)C)N=C(c2ccc(OCCCO)cc2)O[C@@H]1c1ccccc1`: the composite z-score is 0.919 in assay [1]; -0.232 in assay [6]; 0.496 in assay [7]; 0.986 with Torsin-1A (Homo sapiens) [8]; 0.571 in the assay with Torsin-1A (Homo sapiens) [9]; -0.0763 in assay [10]. This molecule also had a composite z-score in [12] of 0.123. In addition, the z-score was -1.45 (inactive) in assay [2]; 0.442 (inactive) in [3]; 0.652 (inactive) in assay [4]; 0.535 (inactive) in [5]; -0.463 (inactive) in assay [11]; 24 (active) in assay [13]. For the same molecule, the z-score in assay [14] is 5.44 (inactive); in [15], 0.549 (inactive); in assay [16], 1.13 (inactive); in [17] it was -0.342; in assay [18], -0.315 (inactive); in [19], 0.723 (inactive). The z-score in assay [20] was -0.651.
Take `CCOC(=O)C[C@H]1[C@H](OC(=O)Cc2ccc3c(c2)OCO3)[C@@H](NC(=O)c2ccccc2)c2cc(OCCCO)ccc2N1C(=O)Cc1ccc(OC)cc1`: the composite z-score in assay [1] was -0.0328; in assay [6] it was 0.662; in assay [7], -0.045; with Torsin-1A (Homo sapiens) [8], 0.693; in the assay with Torsin-1A (Homo sapiens) [9] it was 0.749; in [10], -0.256. Also, the composite z-score in assay [12] was -0.31. For the same molecule, the z-score in assay [2] is -1.82 (inactive); in [3], -1.04 (inactive); in [4], 2.31 (inactive); in assay [5] it was -0.789 (inactive); in assay [11], 1.57 (inactive); in [13], 9.58 (active). Moreover, the z-score in [14] was 0.828 (inactive); in assay [15], -0.288 (inactive); in [16], -0.129 (inactive); in assay [17], 2.91; in assay [18], -0.986 (inactive); in assay [19], 0.205 (inactive). Besides, in [20], the z-score was -1.1.
Turning to `N#Cc1ccc(C(O)C2C=CC3C(=O)N(c4ccccc4)C(=O)C3N2Nc2ccc([N+](=O)[O-])cc2)cc1` (stereo not given), the composite z-score is 0.488 in assay [1]; 1.86 in [6]; 0.252 in [7]; 0.0605 with Torsin-1A (Homo sapiens) [8]; 0.212 with Torsin-1A (Homo sapiens) [9]; -0.51 in assay [10]. Moreover, the composite z-score in [12] turned out to be 0.391. The z-score in assay [2] was -0.843 (inactive); in [3], -0.532 (inactive); in [4] it was -0.0696 (inactive); in assay [5] it was -1.24 (inactive); in assay [11], -0.955 (inactive); in assay [13] it was 25.8 (active). The z-score in [14] is 12.8 (active); in assay [15], 2.25 (inactive); in assay [16], 1.56 (inactive); in assay [17], -0.283; in assay [18], -0.562 (inactive); in assay [19], -2.25 (inactive). The z-score in assay [20] was -1.83.
In the case of `N[C@@H](Cc1ccccc1)Cn1cc(C2(O)CCCCC2)nn1`, the composite z-score in assay [1] was -0.0937; in [6] it was 0.984; in [7], -0.0494; with Torsin-1A (Homo sapiens) [8], 0.0636; in the assay with Torsin-1A (Homo sapiens) [9], -0.0257; in assay [10], -0.219. Moreover, the composite z-score in assay [12] worked out at 0.099. For the same molecule, the z-score in [2] is 0.08 (inactive); in assay [3], 0.683 (inactive); in [4], -0.244 (inactive); in [5], 0.766 (inactive); in assay [11], -1.05 (inactive); in [13], 0.225 (inactive). Further, the z-score in [14] is -0.304 (inactive); in assay [15] it was 0.005 (inactive); in assay [16] it was 0.137 (inactive); in [17], -0.225; in [18], 0.0811 (inactive); in assay [19], 1.51 (inactive). Also, the z-score in assay [20] came out at 1.19.
Take `Cc1ccc(S[C@]2(C(=O)NC3CC3)CC(=O)N(Cc3cc(C(F)(F)F)cc(C(F)(F)F)c3)[C@@H]2c2ccc(CO)cc2I)cc1`: the composite z-score in assay [1] was 0.272; in assay [6], 0.389; in assay [7], 0.532; in the assay with Torsin-1A (Homo sapiens) [8], -0.597; in the assay with Torsin-1A (Homo sapiens) [9] it was 0.409; in assay [10], 1.14. For the same molecule, in assay [12], the composite z-score is -0.625. Also, the z-score was -0.636 (inactive) in assay [2]; 0.141 (inactive) in assay [3]; -0.0243 (inactive) in assay [4]; 1.16 (inactive) in [5]; 0.147 (inactive) in [11]; 5.58 (inactive) in assay [13]. In addition, the z-score in [14] is 0.774 (inactive); in [15], 0.231 (inactive); in [16], 0.229 (inactive); in assay [17], -0.185; in assay [18], 1.52 (inactive); in assay [19] it was -1.62 (inactive). For the same molecule, in [20], the z-score was 1.14.
As for `C[C@@H](OCc1ccccc1)C1NC(=O)[C@@]23C(=O)N[C@@H](Cc4ccccc4)C2[C@H](C)[C@@]2(C)O[C@H]2C3/C=C/C/C=C\CNC(=O)[C@H](Cc2ccccc2)NC1=O` (stereo not given in full), the composite z-score in assay [1] was -0.0187; in assay [6], -0.85; in [7], 0.0131; with Torsin-1A (Homo sapiens) [8], -0.258; with Torsin-1A (Homo sapiens) [9], 0.293; in assay [10], 1.07. Moreover, in assay [12], the composite z-score was -0.0544. Moreover, the z-score is -3.97 (inactive) in [2]; 0.541 (inactive) in assay [3]; 5.48 (inactive) in assay [4]; -0.164 (inactive) in assay [5]; 0.725 (inactive) in [11]; 1.18 (inactive) in assay [13]. For the same molecule, the z-score in [14] is 0.012 (inactive); in [15], 0.526 (inactive); in assay [16] it was 0.156 (inactive); in assay [17], 0.858; in [18], 0.487 (inactive); in [19], 0.924 (inactive). In [20], the z-score worked out at 0.349.
For the molecule `CO[C@H]1O[C@H](CO)[C@@H](OC(=O)Nc2ccccc2)[C@@H]2OC(=O)[C@H](Cc3ccccc3)C/C=C/C[C@@H](Cc3ccccc3)C(=O)O[C@@H]12`, the composite z-score in assay [1] is 0.399; in assay [6], 0.564; in assay [7], -0.0762; with Torsin-1A (Homo sapiens) [8], 0.527; with Torsin-1A (Homo sapiens) [9], 0.348; in [10], 1.62. The molecule further registered a composite z-score in [12] of 0.302. Also, the z-score is -3.81 (inactive) in [2]; -0.805 (inactive) in [3]; 0.512 (inactive) in [4]; -1.36 (inactive) in [5]; 0.863 (inactive) in [11]; 10.1 (active) in [13]. The z-score in assay [14] is 0.342 (inactive); in assay [15], -1.91 (inactive); in assay [16] it was -0.681 (inactive); in assay [17], 1.31; in assay [18] it was -3.35 (inactive); in assay [19], -0.599 (inactive). Moreover, in [20], the z-score is -1.57.
As for `CC(C)(C)OC(=O)CC[C@]1(C(N)=O)N=C(c2ccc(OCCCO)cc2)O[C@H]1c1ccccc1CN=[N+]=[N-]`, the composite z-score is 0.602 in assay [1]; 2 in assay [6]; 0.355 in assay [7]; 1.57 with Torsin-1A (Homo sapiens) [8]; 1.1 in the assay with Torsin-1A (Homo sapiens) [9]; -0.336 in [10]. For the same molecule, the composite z-score in assay [12] came out at 0.5. Also, the z-score in [2] was 0.268 (inactive); in [3] it was 0.201 (inactive); in assay [4], 1.04 (inactive); in [5], -0.671 (inactive); in assay [11], 0.434 (inactive); in [13], 21.6 (active). In addition, the z-score in assay [14] was 5.64 (inactive); in [15], -0.173 (inactive); in [16], 0.223 (inactive); in [17] it was 0.0054; in assay [18], 0.709 (inactive); in assay [19], -0.508 (inactive). The z-score in assay [20] turned out to be 1.26.
